ChEMBL document CHEMBL3988442, “University of Dundee, Small-Polar-MMV Screening Library” (2021)
About 13,000 (27%) of roughly 48,000 compounds showed an effect of 50% or more. The list shows a part of the results.

What follows are compounds tested on Wolbachia pipientis (assay: Anti-Wolbachia Cell-Based Screen). Details: 5 µM.
Assay type: functional
Design: scale not given: in the data most compounds retested in dose-response had high values

SMILES | Percent Effect [%]
COCCN(Cc1ccoc1)C(=O)c1ccccc1Cl | -4.504
COc1cccc(-c2cnc3n2CCC32CCN(C(C)=O)CC2)c1 | 0.6434
Cc1cccc(CN2CCC3(CC(C(=O)NCC(C)C)=NO3)C2)c1 (configuration not stated) | 117.4
Cn1cc(N2CC3(CCN(S(C)(=O)=O)C3)CC2=O)cn1 (configuration not stated) | -6.805
CC(=O)N1N=C(c2ccccc2)OC1C(=O)NCCc1cccc(F)c1 (configuration not stated) | 137.5
Cc1cccc(CN2C(=O)CCC23CCN(c2ccccn2)CC3)n1.O=C(O)C(F)(F)F.O=C(O)C(F)(F)F | 98.24
CC(=O)c1cccc(NC(=O)CN2CCCC(C3OCCO3)C2)c1 (configuration not stated) | 1.142
CCN(C)c1ncnc2c1CCN(Cc1ccoc1)CC2 | 5.87
CC1(C)CC(N(Cc2ccccc2)Cc2cccnc2)CC(C)(C)N1.O=C(O)CC(O)(CC(=O)O)C(=O)O | 31.11
Cn1ccnc1CN1CCN(Cc2noc(-c3ccccc3)n2)CC1 | -3.916
COc1ccccc1CC1CCCN1C(=O)c1cn[nH]c1C (configuration not stated) | 6.47
Fc1ccc(OCCCN2CCOC(Cn3cncn3)C2)cc1 (configuration not stated) | 3.822
COC(=O)c1ccc(N2CCN(C(=O)C3CCC3)C(C)C2)cc1 (configuration not stated) | -8.706
Cc1cc(NC(=O)C(C)N2CCN(c3nc(C)ns3)CC2)on1 (configuration not stated) | 15.5
CC(NC(=O)N(C)Cc1ccc2c(c1)OCO2)c1nncn1C (configuration not stated) | 16.38
O=S(=O)(c1cccs1)N1Cc2nc(COCC3CC3)oc2C1 | 96.89
CCn1cnnc1C1CCN(C(=O)c2ccc3ccccc3n2)CC1 | 136.7
O=C(C1CCC1)N1CCN(c2snc3ccccc23)CC1 | 4.764
CC(=O)N1CC(=O)N(c2cccnc2)CC12CCN(Cc1nccs1)C2.O=C(O)C(F)(F)F.O=C(O)C(F)(F)F (configuration not stated) | -2.554
O=C(CC1CCCC1)N1CC[C@H]2[C@H]1CCN2c1nncs1.O=C(O)C(F)(F)F | 10.49
COc1cccc(-n2nnc(C(=O)N3CCNC(=O)C3)c2C)c1 | 2.603
COc1cccc(CC(=O)N2CCc3ncnc(C)c3CC2)c1 | -6.07
CC(=O)Nc1nc(C(=O)NC(C)c2ccc(F)cc2)cs1 (configuration not stated) | 33.73
Cc1c(CCC(=O)N2CCCC2c2ccnc(N(C)C)c2)cnn1C (configuration not stated) | 100.7
OC1(CNCc2ccc(F)c(C(F)(F)F)c2)CCOC1 (configuration not stated) | -11.97
Cc1noc(C)c1CN1C[C@@H](C(=O)O)[C@H](c2ccccc2)C1 | -10.93

SMILES | Percent Effect [%]
CN1CCCCC12Cc1ccccc1CN(C(=O)c1ccccc1)C2 (configuration not stated) | 117.9
CN(C)C(=O)CCS(=O)(=O)Cc1ccn(-c2cccc(F)c2)n1 | -10.5
Cc1noc2nc(C3CCCN(Cc4cccnc4)C3)cc(C(F)F)c12 (configuration not stated) | 110
Cn1cccc1C(=O)N1C[C@H]2CN(CC3CC3)C(=O)[C@H]2C1 | -15.38
CCCN(CC)Cc1ccc(C(=O)NCC2COCCO2)c(=O)[nH]1 (configuration not stated) | -4.085
COc1ccc(Cl)cc1NC(=O)N(C)CC(O)COCCOC(C)C (configuration not stated) | -8.214
CN1C(=O)CC(C(=O)O)C12CCN(Cc1ccc(Cl)cc1F)CC2 (configuration not stated) | 5.202
COc1ccc(Cl)cc1-c1cc(NC(=O)C2COCCO2)[nH]n1 (configuration not stated) | -1.485
Cc1nccn1C1CCCN(C(=O)c2ccc3c(c2)nnn3C)C1 (configuration not stated) | -0.6055
NC(=O)CSCCC(=O)NCC1CC1 | 101.8
CC1CCN(c2cc(CCC3CCCN3)ncn2)CC1.Cl (configuration not stated) | 81.62
OCCN(Cc1nc(-c2ccc3c(c2)OCO3)no1)Cc1cccs1 | 121.2
CC(=O)N[C@H]1CCN(C(=O)c2cc(Cn3cnc4ccccc43)[nH]n2)C1 | -30.35
CN1CCCN(C(=O)c2nc3c(n2C)CCN(c2ncccn2)C3)CC1 | 6.305
CC(C)(C)c1cn2nc(N3CCCCC3Cn3cncn3)sc2n1 (configuration not stated) | 11.04
Cc1cc(Br)ccc1C(=O)N(C)CCNS(C)(=O)=O | -13.91
Cc1ccc2nc(C(=O)N3CCC(CCn4cccn4)CC3)cn2c1 | -8.837
CN1C(=O)C2(CCN(C(=O)c3ccccc3)CC2)c2cccc(F)c21.Cl | 2.069
CS(=O)(=O)NC1CCN(C(=O)COCc2ccccc2)CC1 | -3.192
COC(C)(C)CC(C)NC(=O)NC1CCN(Cc2ccccn2)CC1 (configuration not stated) | 2.912
CSCC(C)(O)CNC(=O)c1cccc(Cl)c1Cl (configuration not stated) | -18.01
O=C1CC2(CCSC2)C(=O)N1CCCc1ccccc1 (configuration not stated) | -8.478
CC(C)Cc1cc(C(=O)NC(C)C)[nH]n1 | 116
Cn1cc(CN2CC[C@H]3C[C@H](c4nc(C5CC5)cs4)O[C@@H]3C2)cn1 | 15.37
COC(=O)c1ccc(N2CCC(N(C)c3ccccc3)CC2)nn1 | -3.944
Cc1nc(CN2C[C@@H]3CN(C(=O)c4ccoc4C)C[C@@H]3C2)cs1 | 104.4
